Test results reported in PubChem BioAssay AID1159580 (chemical genetic matrix, 2015).
Screen size: about 5,500 compounds; about 2,000 (36%) were called active. Another 18% or so got no clear call; they are omitted. Rule as the data show it: active = normalized growth mostly below about 0.91 (no sharp cut-off); inconclusive = no clear call, values can overlap the other calls; inactive = mostly above about 0.92. The list shows a part of the results.

Assay: chemical genetic growth profiling, strain panel (AID 1159580);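 also: tested at 20 µM; growth read once vehicle control cultures reached saturation at 30 °C; 1 = growth at the plate median or of vehicle wells; lower values mean less growth of the strain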
Conditions: S. cerevisiae deletion strains, growth OD

Measured: normalized growth

Nc1ccc(Sc2cc(Cl)ccc2Cl)nc1
active: locus YBR229C, strain ROT2, stronger effect = lower value 0.906 | locus YGR078C, strain PAC10, stronger effect = lower value 0.911 | locus YHR030C, strain SLT2, stronger effect = lower value 0.341 | locus YHR087W, strain rtc3, stronger effect = lower value 0.898 | locus YJL187C, strain SWE1, stronger effect = lower value 0.928 | locus YJR075W, strain HOC1, stronger effect = lower value 0.827 | locus YKL190W, strain CNB1, stronger effect = lower value 0.762 | locus YLR039C, strain RIC1, stronger effect = lower value 0.398 | locus YLR058C, strain SHM2 (second series), stronger effect = lower value 0.929 | locus YLR085C, strain ARP6, stronger effect = lower value 0.383 | locus YLR262C, strain YPT6, stronger effect = lower value 0.348 | locus YML094W, strain GIM5, stronger effect = lower value 0.828 | locus YMR307W, strain GAS1, stronger effect = lower value 0.454 | locus YNL298W, strain CLA4 (second series), stronger effect = lower value 0.781 | locus YNR030W, strain Alg12, stronger effect = lower value 0.785 | locus YOL006C, strain TOP1, stronger effect = lower value 0.594 | locus YPL241C, strain CIN2, stronger effect = lower value 0.737 | locus YPR135W, strain CTF4, stronger effect = lower value 0.497
inactive: locus YAL013W, strain DEP1, stronger effect = lower value 0.947 | locus YCL061C, strain MRC1, stronger effect = lower value 0.958 | locus YDL101C, strain DUN1, stronger effect = lower value 0.963 | locus YDR150W, strain NUM1, stronger effect = lower value 0.843 | locus YEL061C, strain CIN8, stronger effect = lower value 0.916 | locus YJR043C, strain POL32, stronger effect = lower value 0.932 | locus YMR219W, strain ESC1, stronger effect = lower value 0.958 | locus YNL153C, strain GIM3, stronger effect = lower value 0.934 | locus YNL322C, strain KRE1, stronger effect = lower value 0.97 | locus YPL055C, strain LGE1, stronger effect = lower value 0.99
